Assay [1] can be described thus: NCI Yeast Anticancer Drug Screen. Data for the rad50 strain (AID 155).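 Note: 0% = growth of vehicle-only cultures of the same strain.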 The note with it: S. cerevisiae rad50 strain growth inhibition; at 50.0 µM; stronger effect = higher value. The method in brief:
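Readout: growth inhibition relative to vehicle-treated cultures. Compound exposure was carried out in a genetically defined yeast strain deficient in DNA damage repair.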

The nature of assay [2]: NCI Yeast Anticancer Drug Screen. Data for the mec2-1 strain (AID 157). The note with it: S. cerevisiae mec2-1 strain, at 50.0 µM, stronger effect = higher value. The method in brief: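 Yeast mec2-1 mutant treated with compound. Readout: growth inhibition vs vehicle controls.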
Assay [3] can be described thus: NCI Yeast Anticancer Drug Screen. Data for the sgs1 mgt1 strain (AID 161).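 Note: 0% = growth of cultures given vehicle only.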 The note with it: S. cerevisiae sgs1 mgt1 strain, at 50.0 µM, stronger effect = higher value. In short, it runs like this:
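Genetically altered yeast, compound exposure, growth inhibition relative to vehicle.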

Assay [4] is described as follows: NCI Yeast Anticancer Drug Screen. Data for the cln2 rad14 strain (AID 165).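 Note: 0% = growth equal to vehicle treated cultures.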 As to conditions: S. cerevisiae cln2 rad14 strain, at 50.0 µM, stronger effect = higher value. In short, it runs like this:
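cln2 rad14 yeast strain; compound exposure; growth inhibition read vs vehicle controls.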

Assay [5] is described as follows: NCI Yeast Anticancer Drug Screen. Data for the bub3 strain (AID 167). The note with it: S. cerevisiae bub3 mutant strain, at 50.0 µM, stronger effect = higher value. In short, it runs like this: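 Readout: yeast growth inhibition, expressed relative to vehicle-only wells. The test organism is a mutant strain from a panel with lesions in DNA repair or checkpoint genes.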
Assay [6] can be described thus: NCI Yeast Anticancer Drug Screen. Data for the mlh1 rad18 strain (AID 175). As to conditions: S. cerevisiae mlh1 rad18 strain growth inhibition; at 50.0 µM; stronger effect = higher value. The method in brief:
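Yeast w/ defined DNA-repair lesions; compound exposure; growth vs vehicle controls → % inhibition.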

Each structure is given as a SMILES string. Where “and” joins values, the source holds several entries; their conditions need not be identical. Equal entries are not always repeated. Compounds without any hit were thinned out: in the full panel of roughly 79,000, 15% have a hit. A number with no mark means an inactive call. Calls of active or inactive are those of the source. Cut-off read from the data, not from the text of the source: active = growth inhibition above about 70%; inactive = the rest.

These results are taken from PubChem BioAssay (NCI).

In the case of `COc1ccc2[nH]cc(CN(C)C)c2c1`, the growth inhibition in assay [1] is 21.4%; in assay [2] it was -7.6%; in assay [3], -10.2%; in assay [4] it was 5.3%; in assay [5] it was -6.35%; in assay [6], 18.6%.

For the compound `O=C=Nc1ccccc1Cl`, the growth inhibition is 12.5% in assay [1]; 3.1% in assay [2]; -1.15% in assay [3]; 5.45% in assay [4]; 4.2% in assay [5]; 5.15% in assay [6].

On to `[Mn+3].[O-][Cl+3]([O-])([O-])O.[O-]c1ccccc1C=NCCN1CC1.[O-]c1ccccc1C=NCCN1CC1`, for which the growth inhibition in assay [1] is 95.5% (active); in assay [2] it was 98.7% (active); in assay [3], 93.5% (active); in assay [4], 87.1% (active); in assay [5], 98.8% (active); in assay [6], 84.2% (active).

`CNC(Cc1ccccc1)c1cccc(O)c1` (stereo not drawn): the growth inhibition in assay [1] is 4.5%; in assay [2], -6.2%; in assay [3], -1.3%; in assay [4], -24.9%; in assay [5], 0.4%; in assay [6] it was -5.15%.

As for `CC(C)NC(C)C(C)c1ccccc1` (stereo not drawn), the growth inhibition in assay [1] was 5.95%; in assay [2], -3.15%; in assay [3], 0.1%; in assay [4], -11.9%; in assay [5], -10.2%; in assay [6] it was 11%.

Consider `CCCN(CCC)C(=O)CCl`, for which the growth inhibition in assay [1] is -4.55%; in assay [2], 5.2%; in assay [3], 5.85%; in assay [4], 3.3%; in assay [5], -4.55%; in assay [6], 9.4%.

Consider `COC1C=CC23c4cc5c(cc4COC2(O)CN(C)C3C1)OCO5` (stereo not drawn), for which the growth inhibition in assay [1] is -18.2%; in assay [2], -26.2%; in assay [3], -56.5%; in assay [4] it was -4.5%; in assay [5] it was -18.9%; in assay [6], -28.6%.

Turning to `CCN(CC)CCN(Cc1ccccc1)C(=O)C(O)(c1ccccc1)c1ccccc1`, the growth inhibition in assay [1] was -0.4%; in assay [2], -23.6%; in assay [3], -4.05%; in assay [4], -39.4%; in assay [5] it was -1.5%; in assay [6] it was -24.6%.

Consider `Cn1ccnc1C[N-]Cc1nccn1C.O=[N+]([O-])[O-].O=[N+]([O-])[O-].[Cu+2]`, for which the growth inhibition was 18.2% in assay [1]; 7.5% in assay [2]; -1.35% in assay [3]; 24.4% in assay [4]; -5.35% in assay [5]; 5.5% in assay [6].

Consider `c1cc[n+]2c3c(sc2c1)CCC3`, for which the growth inhibition in assay [1] is 9.75%; in assay [2], -8.2%; in assay [3], -5.25%; in assay [4], -4.15%; in assay [5], -6.7%; in assay [6] it was -26.8%.

As to `CC(=O)OC1CCC2(C)C(=CCC3C2CCC2(C)C(Oc4ccccc4)CCC32)C1` (stereo not drawn), the growth inhibition in assay [1] was -42.7%; in assay [2], -28.4%; in assay [3], -33.6%; in assay [4], 3.55%; in assay [5], -28.4%; in assay [6], -46.1%.

Consider `CN(C)CCCCCCN(C)C`, for which the growth inhibition in assay [1] was -8.85%; in assay [2] it was 3.9%; in assay [3], -12.5%; in assay [4] it was -9.8%; in assay [5], 6.9%; in assay [6] it was -4.75%.

`CCOC(=O)C(Cc1ccc(N(CCCl)CCCl)cc1)NC(=O)C(N)CO` (stereo not drawn): the growth inhibition was -4.05% in assay [1]; 17.6% in assay [2]; 4.75% in assay [3]; -1.3% in assay [4]; 12.3% in assay [5]; 7.5% in assay [6].

Regarding `O=NNc1ccc(Cl)cn1`, the growth inhibition in assay [1] was -11.5%; in assay [2], 3.75%; in assay [3], 3.1%; in assay [4], -1.45%; in assay [5] it was -18.3%; in assay [6], 3.3%.

As to `CCOC(=O)C(Br)Br`, the growth inhibition in assay [1] was 20%; in assay [2], -2.7%; in assay [3], -13.9%; in assay [4], 22.2%; in assay [5], 23.3%; in assay [6] it was 10.6%.

As to `c1cc(CCN2CCCCC2)ccn1`, the growth inhibition is -2.75% in assay [1]; -6.25% in assay [2]; -26.5% in assay [3]; -81.7% in assay [4]; -21.4% in assay [5]; -25.1% in assay [6].

Consider `O=C(Cc1ccccc1)OCCBr`, for which the growth inhibition was -8.95% in assay [1]; 4.65% in assay [2]; 0.95% in assay [3]; 15.1% in assay [4]; -16.2% in assay [5]; -2.05% in assay [6].

For `ClCc1ccco1`, the growth inhibition is 0.35% in assay [1]; 2.4% in assay [2]; 10.6% in assay [3]; -11.4% in assay [4]; 23.6% in assay [5]; 36.2% in assay [6].

With `NC(=S)N=C(N)N`, the growth inhibition in assay [1] was 11.8%; in assay [2], -3.55%; in assay [3], -6.25%; in assay [4], -10.4%; in assay [5] it was 8.4%; in assay [6], 9.85%.

Take `CC1=CC(C)C/C=C/C2C3OC3(C)C(C)C3C(Cc4c[nH]c5ccccc45)NC(=O)C23C(=O)C=CC(=O)C1O` (stereo not drawn): the growth inhibition in assay [1] is 88.4% (active); in assay [2], 92.5% (active); in assay [3] it was 92.6% (active); in assay [4], 91% (active); in assay [5] it was 91.3% (active); in assay [6] it was 92.1% (active).

As to `CC(C)c1cccc(OC(=O)N(C)C=O)c1`, the growth inhibition is -8.1% in assay [1]; 12.7% in assay [2]; -12.8% in assay [3]; -46.4% in assay [4]; -21.4% in assay [5]; -1.5% in assay [6].

For `O=CC(O)C(O)C(O)C(O)COP(=O)(O)Cc1ccccc1` (stereo not drawn), the growth inhibition in assay [1] was -44.9% and 4.75%; in assay [2] it was -12.2% and -25.2%; in assay [3], -62% and -32.6%; in assay [4], -25.3% and 28.1%; in assay [5], -10.2% and -9.4%; in assay [6] it was -48% and 7.55%.

Turning to `O=P(O)(O)C(O)c1ccncc1` (stereo not drawn), the growth inhibition in assay [1] is -28%; in assay [2], -14.9%; in assay [3] it was -15.8%; in assay [4], -23.1%; in assay [5], -22.6%; in assay [6], -21.9%.

In the case of `C/C=C(\C)C(=O)OC1CCN2CC=C(COC(=O)C(O)(C(C)O)C(C)(C)O)C12` (stereo not drawn), the growth inhibition was 12.3% in assay [1]; 2.3% in assay [2]; 2.5% in assay [3]; 4.85% in assay [4]; 6.25% in assay [5]; -0.55% in assay [6].

Turning to `Cc1nnnn1C`, the growth inhibition in assay [1] was -13.2%; in assay [2] it was -11.6%; in assay [3], -18.9%; in assay [4], -10.9%; in assay [5] it was -19.1%; in assay [6], -13.9%.

Turning to `NC(=O)c1cc([N+](=O)[O-])cc([N+](=O)[O-])c1`, the growth inhibition in assay [1] is 1.35%; in assay [2] it was -16.2%; in assay [3] it was 9.1%; in assay [4], 0%; in assay [5], 3.35%; in assay [6], 14.8%.

Turning to `CCOP(=O)(N=S=O)OCC`, the growth inhibition in assay [1] is 5.75%; in assay [2] it was -13.5%; in assay [3] it was -4.05%; in assay [4], -28.2%; in assay [5] it was 7.95%; in assay [6], -2.2%.

In the case of `NC(CCOCCP(=O)(O)O)C(=O)O` (stereo not drawn), the growth inhibition is -51.3% in assay [1]; -36.4% in assay [2]; -44% in assay [3]; -8% in assay [4]; -15.3% in assay [5]; -40.1% in assay [6].

With `CCC[CH2][Sn]([CH2]CCC)([CH2]CCC)[CH2]CC(=O)OC`, the growth inhibition is 99.5% (active) in assay [1]; 99.4% (active) in assay [2]; 99.5% (active) in assay [3]; 99.3% (active) in assay [4]; 99% (active) in assay [5]; 99.5% (active) in assay [6].

Take `COc1cc[c]([Pb]([c]2ccc(Cl)cc2)([c]2ccc(Cl)cc2)[c]2ccc(OC)cc2)cc1`: the growth inhibition is -13.4% in assay [1]; -8.95% in assay [2]; -1.1% in assay [3]; -25.7% in assay [4]; -4.25% in assay [5]; 16.2% in assay [6].

Take `COCCCNCCCN1CC1`: the growth inhibition was 2.25% in assay [1]; -4.4% in assay [2]; -6.9% in assay [3]; -22.7% in assay [4]; -22.4% in assay [5]; 10.1% in assay [6].

As for `CN1C2CCCC1CC(=O)C2`, the growth inhibition in assay [1] was -10.3%; in assay [2], -3.55%; in assay [3], -19.4%; in assay [4], -22.4%; in assay [5] it was -3.55%; in assay [6], -10.8%.

`O=C(CF)[O][Sb]([O]C(=O)CF)([c]1ccccc1)([c]1ccccc1)[c]1ccccc1`: the growth inhibition in assay [1] is 9.8%; in assay [2] it was 19.9%; in assay [3], 23.8%; in assay [4], -18.6%; in assay [5] it was 16.2%; in assay [6], 33.8%.

Regarding `CCC[CH2][Sn]([CH2]CCC)([CH2]CCC)[CH2]S(=O)(=O)O`, the growth inhibition in assay [1] is 99.3% (active); in assay [2], 98.8% (active); in assay [3], 98.9% (active); in assay [4], 98.2% (active); in assay [5] it was 99.4% (active); in assay [6], 99% (active).

In the case of `CC12CCC3C(CCC4=CC(=O)CCC43C=O)C1CCC2Oc1ccccc1` (stereo not drawn), the growth inhibition was 20.7% in assay [1]; -9.7% in assay [2]; 25% in assay [3]; 23.6% in assay [4]; 12.4% in assay [5]; 25.6% in assay [6].

With `COP(=O)(NC12CC3CC(CC(C3)C1)C2)OC`, the growth inhibition in assay [1] is -4.75%; in assay [2], 5.45%; in assay [3] it was -13.4%; in assay [4] it was 15.7%; in assay [5], -1.1%; in assay [6] it was -16.7%.

`CC(=O)OC1[C@H](n2ccnc2)C[C@H]2[C@@H]3CC=C4CC(N5CCCC5)CC[C@]4(C)[C@H]3CC[C@]12C` (stereo partly drawn): the growth inhibition in assay [1] is 2.1%; in assay [2], -9.1%; in assay [3], -29.9%; in assay [4], 7.05%; in assay [5], -48.8%; in assay [6] it was -55.4%.

`Cc1cccc(C)c1CCl`: the growth inhibition in assay [1] was -1.45% and 23.5%; in assay [2], -9.75% and -12.8%; in assay [3], -8.15% and -4.3%; in assay [4], 12.9% and -38.5%; in assay [5], 9.65% and -1.35%; in assay [6], 6.95% and 20.7%.
